Source: PubChem BioAssay
APOBEC3G inh – blocks human APOBEC3G single-stranded DNA deamination | inhibition, % at 20 µM | Q9HC16 | 0.28% of 330,000 active | AID 493012 | recombinant A3G, ssDNA deamination FAM/TAMRA fluorescence;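 active means inhibition of at least 40% at 20 µM, with no more than 30% in the related APOBEC3A deaminase screen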
Target sequence (Q9HC16 whole entry, looked up): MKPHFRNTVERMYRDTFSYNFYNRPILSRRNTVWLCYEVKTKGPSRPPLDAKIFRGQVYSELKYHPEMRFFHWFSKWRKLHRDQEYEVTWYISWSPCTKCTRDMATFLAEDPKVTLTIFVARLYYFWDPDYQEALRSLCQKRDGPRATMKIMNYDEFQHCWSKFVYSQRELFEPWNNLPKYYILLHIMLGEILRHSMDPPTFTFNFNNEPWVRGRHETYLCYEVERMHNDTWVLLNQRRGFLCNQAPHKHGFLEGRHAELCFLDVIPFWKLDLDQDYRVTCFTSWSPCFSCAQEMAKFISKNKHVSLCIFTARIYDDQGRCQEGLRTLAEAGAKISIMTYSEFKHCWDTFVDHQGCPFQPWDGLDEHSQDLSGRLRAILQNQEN
GRK2 aptamer HTS – inhibitors of human GRK2 displacing RNA aptamer. inhibition of aptamer binding, % at 10 µM. bead flow cytometry, FAM-aptamer displacement from GRK2. 0.59% of 330,000 active. AID 488847;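 active means inhibition of aptamer binding above 40%, roughly 3 SD of noise, on plates passing a quality check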;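 further: median bead fluorescence of bound FAM aptamer so fluorescent compounds give negative values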
A3A deaminase – human APOBEC3A DNA deaminase inhibition; 0.41% of 330,000 active; P31941; inhibition, % at 20 µM; recombinant A3A, FAM/TAMRA ssDNA deamination fluorescence; AID 493011;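 active means at least 40% inhibition at 20 µM here, with at most 30% in a related deaminase screen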
Target sequence (P31941 whole entry, looked up): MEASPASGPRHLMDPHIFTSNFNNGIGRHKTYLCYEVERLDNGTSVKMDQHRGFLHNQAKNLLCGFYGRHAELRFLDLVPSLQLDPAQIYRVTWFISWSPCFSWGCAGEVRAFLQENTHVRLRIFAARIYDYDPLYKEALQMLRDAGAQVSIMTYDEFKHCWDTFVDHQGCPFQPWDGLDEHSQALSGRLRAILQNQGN
VLA-4 inh – inhibition in a human VLA-4 binding assay; inhibition, % (about 7 µM as worked out from the volumes in the protocol); P13612; VLA-4 expressing cells, ligand binding flow cytometry; 0.2% of 330,000 active; in the data active means inhibition above about 50%
VLA-4 allo CP – confirmation of allosteric modulators of human VLA-4 integrin. shares compounds with VLA-4 inh. U937 cells, HUTS-21 LIBS mAb binding, flow cytometry; LDV ligand present at threefold Kd. inhibition, % at 6.7 µM. 2% of 1,300 active; in the data active means inhibition above about 40%
Large screens that a line does not name were inactive (follow-up assays come after a bar, where shown). This is a sample that favours compounds with a hit; in the whole collection about 1.4% have one here.

COc1ccc(-c2cn3c(C)c(C(=O)N4CCN(c5ccccc5F)CC4)sc3n2)cc1	none
CCc1ccc([C@H]2C(C(=O)O)=C[C@@H](CC)N2S(=O)(=O)c2ccc(C)cc2)cc1	none | VLA-4 allo CP inactive
C=C1CC(C(=O)N/N=C/c2ccccc2)C1	none | VLA-4 allo CP inactive
Cc1ccc(/C(O)=C2/C(=O)C(=O)N(CC(=O)O)C2c2ccc([N+](=O)[O-])cc2)cc1 (stereo not drawn)	VLA-4 inh 64 | VLA-4 allo CP inactive
O=C(NC1CCCc2ccccc21)c1cccc(Br)c1 (stereo not drawn)	none | VLA-4 allo CP inactive
CC1C(=O)N2CCCc3cc(S(=O)(=O)Nc4ccccc4F)cc1c32 (stereo not drawn)	none
Cc1cccn2c(=O)c3cc(C(=O)NCc4ccco4)c(=N)n(C4CCCCC4)c3nc12	none
Nc1ncnc2nc(SCCOc3ccc(Cl)cc3)[nH]c12	none | VLA-4 allo CP inactive
CCCCC[C@@H]1C=C(C(=O)O)[C@H](c2ccc(CC)cc2)N1S(=O)(=O)c1ccc(C)cc1	none | VLA-4 allo CP inactive
O=C(NCc1ccccc1)C1CCCN(C(=O)Nc2ccccc2)C1 (stereo not drawn)	VLA-4 inh 75 | VLA-4 allo CP inactive
Fc1ccc(Nc2c(-c3ccco3)nc3ccccn23)cc1	none
CCCCOc1ccc(C(=O)OCC(=O)N2CCCCCC2)cc1	none | VLA-4 allo CP inactive
CCCC(=O)Nc1nn(C)c2nc3cc(C)ccc3cc12	none
Cc1cc(O)c(NC(=O)c2cc([N+](=O)[O-])ccc2Cl)cc1C	VLA-4 inh 51 | VLA-4 allo CP inactive
COc1cc(CCCN2C(=O)C(=O)NC[C@@H]2C(C)O)cc(OC)c1OC (stereo partly drawn)	none | VLA-4 allo CP inactive
COCCNC(=O)/C(C#N)=C/c1cn(CC(=O)NCc2ccco2)c2ccccc12	none
CO/N=C/CC(=O)c1ccc([N+](=O)[O-])c(CS(=O)(=O)c2ccc(Cl)cc2)c1	none | VLA-4 allo CP inactive
CC1(C)CC(=O)/C(=C(\O)c2ccccc2)C(=NCCO)C1	none
CCOC(=O)c1cccc(NC(=O)CN(c2ccc(C)cc2)S(=O)(=O)c2c(C)n[nH]c2C)c1	VLA-4 inh 57 | VLA-4 allo CP inactive
Nc1cc(S(=O)(=O)Nc2ccc(Br)cc2)ccc1Cl	none | VLA-4 allo CP inactive
CCCC[C@@H]1C=C(C(=O)O)[C@H](c2ccc(Br)cc2)N1S(=O)(=O)c1ccc(C)cc1	none | VLA-4 allo CP inactive
COCCCC1CCN(Cc2nc(-c3ccccc3)no2)CC1	none | VLA-4 allo CP inactive
COc1ccc(-c2n[nH]c(=S)n2-c2ccc(C)cc2)cc1	none
Cc1ccc(S(=O)(=O)N2CCC(C(=O)N3CCc4ccccc43)CC2)cc1	none
COc1ccc(C(=O)Nc2nncs2)cc1S(=O)(=O)N1CCOCC1	VLA-4 inh 59 | VLA-4 allo CP inactive
O=C(NCCOc1ccccc1)c1ccccc1[N+](=O)[O-]	none
CCCn1nc(NC(=O)c2ccccn2)c2cc3cc(C)ccc3nc21	none
CCCCC[C@@H]1C=C(C(=O)O)[C@H](c2ccc3c(c2)OCO3)N1S(=O)(=O)c1ccc(C)cc1	none | VLA-4 allo CP inactive
CN(C(=O)c1ccc(NC(=O)Cc2ccc(NC(=O)C3CCN(C(=O)C4CCCC4)CC3)cc2)cc1)C1CC1	none
C#CCNC(=O)C1=C[C@@H](C(C)(C)C)C[C@@H](OCc2ccc(CO)cc2)O1	none
COc1ccc(NC(=O)CCn2cccc2)c(OC)c1	VLA-4 inh 58 | VLA-4 allo CP inactive
Nc1cc(N2CCCC2)ccc1[N+](=O)[O-]	none
O=C(CN1CCN(Cc2ccccc2)CC1)N/N=C/C=C/c1ccccc1[N+](=O)[O-]	none | VLA-4 allo CP inactive
CCCC1S/C(=N/N=C/c2ccco2)NC1=O (stereo not drawn)	none
CC(C)c1nnc2n1N=C(c1ccc(Cl)cc1)CS2	none
Cc1cccc(C(=O)OCC(=O)N2CCCCCC2)c1C	none | VLA-4 allo CP inactive
C=CCn1c(-c2cccc(OCC)c2)n[nH]c1=S	none
CC1C(=O)N2CCCc3cc(S(=O)(=O)Nc4ccccc4C(N)=O)cc1c32 (stereo not drawn)	none | VLA-4 allo CP inactive
CCCCC[C@@H]1C=C(C(=O)O)[C@H](c2ccc(F)cc2)N1S(=O)(=O)c1ccc(C)cc1	none | VLA-4 allo CP inactive
CCOC(=O)c1ccc(NC(=O)CN(c2ccc(C)cc2)S(=O)(=O)c2c(C)nn(C)c2C)cc1	none | VLA-4 allo CP inactive
COc1cc(CCCN2C(=O)C(=O)NC[C@@H]2c2ccccc2)cc(OC)c1OC	VLA-4 inh 52 | VLA-4 allo CP inactive
Clc1cc(CSc2ccccc2)nc(-c2ccccc2)n1	VLA-4 inh 94 | VLA-4 allo CP inactive
CCn1nc(NC(=O)C2CCCO2)c2cc3cccc(C)c3nc21 (stereo not drawn)	none
CC[C@@]1(O)C(=O)OCc2c1cc1n(c2=O)Cc2cc3c(N)cccc3nc2-1	none
O=C(NCc1ccccc1F)C1CCCN(C(=O)Nc2ccccc2)C1 (stereo not drawn)	none
CCCC[C@@H]1C=C(C(=O)O)[C@H](c2ccc(CC)cc2)N1S(=O)(=O)c1ccc(C)cc1	none | VLA-4 allo CP inactive
COc1cccc(C(=O)Nc2cccc(-c3ccc4nncn4n3)c2)c1OC	none
Cc1ccc(CN2CCN(Cc3cccc(OCCO)c3)CC2CCO)o1 (stereo not drawn)	none | VLA-4 allo CP inactive
O=C(O)CCN1C(=O)c2ccccc2Sc2ncccc21	none | VLA-4 allo CP inactive
Cc1ccc(C(=O)NC(=S)NCc2cccnc2)cc1C	VLA-4 inh 55 | VLA-4 allo CP inactive
CCCCC[C@@H]1C=C(C(=O)O)[C@H](c2cccc(C)c2)N1S(=O)(=O)c1ccc(C)cc1	none | VLA-4 allo CP inactive
CCCCC[C@@H]1C=C(C(=O)O)[C@H](c2ccc(OC)c(OC)c2)N1S(=O)(=O)c1ccc(C)cc1	none | VLA-4 allo CP inactive
Nc1cc(Cl)ccc1C(=O)OCC(=O)N1CCCCCC1	none | VLA-4 allo CP inactive
CN1CC(=O)N(CC(=O)Nc2ccc(Br)cc2F)C1=O	VLA-4 inh 70 | VLA-4 allo CP inactive
CCCN(CC(=O)Nc1ccccc1C)C(=O)C1CCCN(C(=O)c2ccc(Cl)cc2)C1 (stereo not drawn)	VLA-4 inh 50 | VLA-4 allo CP inactive
COc1ccc(NS(=O)(=O)c2ccc(Cl)c(N)c2)cc1Br	none | VLA-4 allo CP inactive
CCC(C)NC(=O)CC(NS(=O)(=O)c1ccc(Cl)cc1)c1ccco1 (stereo not drawn)	VLA-4 inh 108 | VLA-4 allo CP inactive
CC1CC2C3CCC4=CC(=O)C=CC4(C)[C@@]3(Cl)C(O)CC2(C)C1(O)C(=O)CO (stereo partly drawn)	none | VLA-4 allo CP inactive
